Experimental data: the supplement of paper PMC6555819

test system: PPARg homodimer (NR concentration 180 nM); experiment: PBM binding z-score (relative to random genomic background probes); higher = stronger binding; sequences stand for … in GC…GCGATTGACAGCGTAGAATGAAGG
How it was run: (§1)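 For binding z-scores, the reference was random background probes on custom Agilent 4×180K protein-binding microarrays. These arrays were incubated 1 h with ligand-free nuclear receptor dimers in PBS pH 7.4, 2% milk, 0.02% Triton X-100, 1 mM DTT, 0.2 mg/mL BSA and 0.4 mg/ml salmon testes DNA. Fluorescence was scanned after antibody detection of each partner (one per run) and regression-normalized.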

Sequence | PBM binding z-score
CTCCAAAGGTCGTGCTCAGGTGAGTATACCAAAC | 2.56
TAGCCAAGGTCATGGGCCAGTATACCACGCGAAC | 2.86
CGAACTACGTCAGAACAGGACAGTGAAGGATGAT | 0.0908
ATATGTTGGTTATCGGGTCATTCAGTTTGCGCAT | 2.81
ACAGACAGGTTATGAAGGTAACTCAGGCTATCAT | 0.432
CCGACTGGGGCAGAAAGGATACCATACCATCCGG | -0.142
TCACGGAGGACACGAAAGGTCAGAGCTCGACATC | 2.1
TGTCAAAGTTCAAAGGCAACGTAAGTATCCACAC | 3.71
CCTCGCAGGCCAATCTGGGTCACTCAAGGCTTGA | 0.567
GCGACTGGGGCATCAGCAGGTTACCATTACTTAA | 0.00295
TAGCCTAGGTCATGGGCCAGTATCCCACGCGAAC | 1.33
TCATATAGGTAAAAGGTGAAATTCGGTGTGGTAA | 2.68
CCTATTAGATGACCATAAGGGCAACCGAAGCTCG | 1.46
AGAACGAGGGCACGCTGAGTTGGTAGCAGAGTAG | -0.387
AGCACGAGGGCAATGAGTTGATAGCACGGGTGGC | -0.285
CCGACTGGGGCATAAAGTTACCATAAGCCAGCCC | -0.724
CGAACTAGGTCATCCAGGACAGTAAATACATTGA | 2.26
ATCTCTAGGTGAAGATAGTTCAGTGAATGCAAAT | 0.717
ACTATTAGTTGACTTGGGGCAACCGATACGACGC | 0.367
TAGCTTAGGTCATTGGGCCAGTATAGTACGCATC | 1.34

Sequence | PBM binding z-score
AGAATGCGGTTATTAAGATCAGGGAATTGCGGTC | -0.18
TCTTGTAGATAAGCAGGTTAAGAAAGCTGGCCAA | 0.0505
GCATATAGGTAATACAAGGTGAAAGTTCGATTGT | 1.2
GATACAGGGTCAAGGCCAGACTACGCGTATTGAT | 2.54
TCGGCTAGGTCAGTTGGTCAGCTAACGAGCTGCC | 0.3
AGTAAAAGTTCAGGACGAGGTAACGTAAAGCACG | 1.74
AGAACGAGGGCAATGAGTTGATAACACGGGTGGC | -0.128
TGAATGAGGTTATAAGCTCAGGGAACGTTGCAAA | -0.0591
TCTATTAGTTGATTAGGGCATCCGAAACAGCGGA | 1.28
ATATGTAGGTTAAGGGTAATTCAGGTTGGTTCGC | 2.15
CAAACTAGGTCACAGAGGTCAAATTCCGTGCGTA | 6.47
CGAACGAGGGCATGAGTGGATAGCAAATGCCGAT | -0.474
CCGAGTAGGTTATGGGGCATTCCGGCAACGGTGA | 0.995
CGTCCCAGGTCATAGGAGGTCAGTGAAGACAGAT | 3.83
TTACCAAGTTGAAGGTCGTTGATCCCTCTGTAGA | 0.828
GCACCAAGGTGAATAGGTCGTTGATGAGTAGGCG | 1.01
ATCGAAAGGTCGTGAGGTGAGTAGACAGAAAGGC | 1.44
CGAACTAGGTGATCCAGGACAGTGAATACATTGA | 0.425
TCTTGTAGATTAACAGGAGGTTAAGAAAGATCGA | -0.439
AGAATGAGGTTATTAATATCAGGGAATTGCGGTC | 0.953

test system: PXR:RXRa (NR concentration 270 nM, RXRa partner concentration 90 nM); experiment: as above
How it was run: as §1

Sequence | PBM binding z-score
CTCCAAAGGTCGTGCTCAGGTGAGTATACCAAAC | 3.53
TAGCCAAGGTCATGGGCCAGTATACCACGCGAAC | 4.24
CGAACTACGTCAGAACAGGACAGTGAAGGATGAT | -0.524
ATATGTTGGTTATCGGGTCATTCAGTTTGCGCAT | 3.49
ACAGACAGGTTATGAAGGTAACTCAGGCTATCAT | 0.377
CCGACTGGGGCAGAAAGGATACCATACCATCCGG | -0.951
TCACGGAGGACACGAAAGGTCAGAGCTCGACATC | 4.03
TGTCAAAGTTCAAAGGCAACGTAAGTATCCACAC | 4.86
CCTCGCAGGCCAATCTGGGTCACTCAAGGCTTGA | 1.21
GCGACTGGGGCATCAGCAGGTTACCATTACTTAA | -0.132
TAGCCTAGGTCATGGGCCAGTATCCCACGCGAAC | 1.43
TCATATAGGTAAAAGGTGAAATTCGGTGTGGTAA | 1.62
CCTATTAGATGACCATAAGGGCAACCGAAGCTCG | 0.624
AGAACGAGGGCACGCTGAGTTGGTAGCAGAGTAG | 0.612
AGCACGAGGGCAATGAGTTGATAGCACGGGTGGC | 1.56
CCGACTGGGGCATAAAGTTACCATAAGCCAGCCC | -0.621
CGAACTAGGTCATCCAGGACAGTAAATACATTGA | 2.15
ATCTCTAGGTGAAGATAGTTCAGTGAATGCAAAT | 1.58
ACTATTAGTTGACTTGGGGCAACCGATACGACGC | 0.156
TAGCTTAGGTCATTGGGCCAGTATAGTACGCATC | 1.97

Sequence | PBM binding z-score
AGAATGCGGTTATTAAGATCAGGGAATTGCGGTC | -0.396
TCTTGTAGATAAGCAGGTTAAGAAAGCTGGCCAA | 0.206
GCATATAGGTAATACAAGGTGAAAGTTCGATTGT | 1.86
GATACAGGGTCAAGGCCAGACTACGCGTATTGAT | 4.03
TCGGCTAGGTCAGTTGGTCAGCTAACGAGCTGCC | 0.186
AGTAAAAGTTCAGGACGAGGTAACGTAAAGCACG | 2.71
AGAACGAGGGCAATGAGTTGATAACACGGGTGGC | 1.53
TGAATGAGGTTATAAGCTCAGGGAACGTTGCAAA | 0.55
TCTATTAGTTGATTAGGGCATCCGAAACAGCGGA | 0.607
ATATGTAGGTTAAGGGTAATTCAGGTTGGTTCGC | 1.74
CAAACTAGGTCACAGAGGTCAAATTCCGTGCGTA | 7.14
CGAACGAGGGCATGAGTGGATAGCAAATGCCGAT | 0.213
CCGAGTAGGTTATGGGGCATTCCGGCAACGGTGA | -0.218
CGTCCCAGGTCATAGGAGGTCAGTGAAGACAGAT | 6.15
TTACCAAGTTGAAGGTCGTTGATCCCTCTGTAGA | 1.59
GCACCAAGGTGAATAGGTCGTTGATGAGTAGGCG | 0.721
ATCGAAAGGTCGTGAGGTGAGTAGACAGAAAGGC | 3.07
CGAACTAGGTGATCCAGGACAGTGAATACATTGA | -0.38
TCTTGTAGATTAACAGGAGGTTAAGAAAGATCGA | 0.578
AGAATGAGGTTATTAATATCAGGGAATTGCGGTC | 1.27
